According to PubChem BioAssay (NCI):
Values joined by “and” are separate entries in the source; they are usually repeats but may differ in a detail not shown here. Equal values may be shown once. Compounds without any hit were thinned out: in the full panel of roughly 83,000, 20% have a hit.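 How to read the values: 0–100, growth inhibition (40 = 60% inhibited); 0, no net growth; -100 to 0, cell death (-40 = 40% of starting cells died; -100 = all dead).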 Active and inactive are the calls of the source. How the source made its calls: active means growth percent below 10; inactive means the rest.

tested on: TK-10 renal; test: NCI-60 one-dose screen, 48 h (100 = growth as untreated, 0 = no growth, -100 = all killed); conditions: 10 µM unless noted

| SMILES | growth |
| --- | --- |
| Cc1ccc(/C=N/Nc2nc3ccccc3s2)s1 | 14.8% [100 µM] (inactive) and 8.44% [100 µM] (active) |
| CC1CC(C(=O)OC2OC(COC3OC(CO)C(OC4OC(C)C(O)C(O)C4O)C(O)C3O)C(O)C(O)C2O)C2CCC3(C)C(=CCC4(C)C3CCC3C(C)(CO)C(O)C(O)CC34C)C2C1C (stereo unspecified) | -65.8% [100 µM] (active) and -100% [100 µM] (active) |
| COc1ccc2cc1Oc1ccc(cc1)C[C@@H]1c3cc(c(OC)cc3CCN1C)Oc1c(OC)c(OC)cc3c1[C@H](C2)N(C)CC3 | 33.5% [100 µM] (inactive) and -100% [100 µM] (active) |
| O=C(O)COc1cc(-c2ccccc2F)nc2cc3c(cc12)OCO3 | 113% [100 µM] (inactive) and 102% [100 µM] (inactive) |
| O=C1NC(N/N=C\c2ccccc2)=N/C1=C/c1ccc(Cl)cc1 | -70.8% [100 µM] (active) and 57.9% [100 µM] (inactive) |
| O=C(Cc1nc2ccc(C(=O)c3ccccc3)cc2[nH]c1=O)C(=O)Nc1ccccc1[N+](=O)[O-] | 75.1% [100 µM] (inactive) and 12.6% [100 µM] (inactive) |
